Laboratory results published in the supplement of paper PMC10849652.
The full data set covers some 7,900 targets. This sample favours those with a hit. About 0.6% of all pairs of compound and target were hits.

Experiments:
Experiment in all cases: log2 fold change, soluble protein after heating vs DMSO (PISA); higher = thermal stabilisation; K562 cells, 10 uM, 30 min; active = over 0.2 and 3.5 SD of the protein, either way, in both replicates (recomputed)
erlotinib = compound: C#Cc1cccc(Nc2ncnc3cc(OCCOC)c(OCCOC)cc23)c1 [erlotinib]
Summary of the method: (§1)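 Thermal stability values are relative to control samples and come from duplicates. They are expressed as log2 fold changes. For measurement, K562 cells (2×10^6 cells/mL) received 10 μM compound for 30 min, and aliquots were heated for 3 min over 48°C-58°C, pooled, and extracted at 4°C in PBS with 0.5% NP-40. Soluble protein, the supernatant after 21,000xg for 90 min, was quantified by TMTpro 16plex LC-MS/MS with equalised channel sums.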

[1] = compound: C/C(=N\NC(=O)C1=CC(=CC=C1)S(=O)(=O)N2CCOCC2)/C3=C(C=CC(=C3)Cl)O
Summary of the method: as §1

[2] = compound: C1=CC(=C(C=C1Cl)C2=NC3=NC=CN=C3C(=N2)NC4=CC=NC=C4)F
Summary of the method: as §1

[3] = compound: C1=CC(=CC=C1C2=NC3=C(N2)C=C(C=C3)C(=O)N)OC4=CC=C(C=C4)Cl
Summary of the method: as §1

[4] = compound: C1=CC2=C(C=CC(=C2)/C=C\3/C(=O)NC(=NCC4=CC=CS4)S3)N=C1
Summary of the method: as §1

[5] = compound: C1=CC2=NC=CN=C2C=C1/C=C/3\C(=O)NC(=O)S3
Summary of the method: as §1

[6] = compound: C1=CC=C(C=C1)C2=NC(=C(N2)C3=CC=NC=C3)C4=CC(=C(C=C4)Cl)O
Summary of the method: as §1

[7] = compound: C1=CC=C2C(=C1)C3=NNC4=CC=CC(=C43)C2=O
Summary of the method: as §1

[8] = compound: C1CCN(C1)C(=O)NC2=CC=CC(=C2)NC3=NC=C(C(=N3)NCCC4=CN=CN4)Br
Summary of the method: as §1

[9] = compound: C1CN(CCC1(CC2=CC=C(C=C2)Cl)N)C3=NC=NC4=C3C=CN4
Summary of the method: as §1

IRAK-1-4 Inhibitor I = compound: C1COCCN1CCN2C3=CC=CC=C3N=C2NC(=O)C4=CC(=CC=C4)[N+](=O)[O-] [IRAK-1-4 Inhibitor I]
Summary of the method: as §1

ibrutinib = compound: C=CC(=O)N1CCC[C@@H](n2nc(-c3ccc(Oc4ccccc4)cc3)c3c(N)ncnc32)C1 [ibrutinib]
Summary of the method: as §1

[10] = compound: CC(=O)c1cnc2ccc(-c3cc(Cl)c(O)c(Cl)c3)nc2c1N[C@H]1CC[C@H](CN(C)C)CC1
Summary of the method: as §1

ralimetinib = compound: CC(C)(C)Cn1c(N)nc2ccc(-c3[nH]c(C(C)(C)C)nc3-c3ccc(F)cc3)nc21 [ralimetinib]
Summary of the method: as §1

[11] = compound: CC(C)(O)CC(=O)NCCn1ccc2ncnc(Nc3ccc(Oc4cccc(C(F)(F)F)c4)c(Cl)c3)c21
Summary of the method: as §1

[12] = compound: CC(C)C1=C2N=C(C=C(N2N=C1)NCC3=CC=CC=C3)NCCCCCCN
Summary of the method: as §1

[13] = compound: CC(C)C[C@@H](C=O)NC(=O)[C@H](CC(C)C)NC(=O)[C@H](CC(C)C)NC(=O)OCc1ccccc1
Summary of the method: as §1

pinometostat = compound: CC(C)N(C[C@H]1O[C@@H](n2cnc3c(N)ncnc32)[C@H](O)[C@@H]1O)[C@H]1C[C@@H](CCc2nc3cc(C(C)(C)C)ccc3[nH]2)C1 [pinometostat]
Summary of the method: as §1

[14] = compound: CC1=C(C(CC(=O)N1)C2=CC=C(C=C2)C(F)(F)F)C(=O)NC3=C(C=C4C(=C3)C=NN4)F
Summary of the method: as §1

[15] = compound: CC1=C(C2=C(C=C1)C(=O)C3=CC=CC=C3N2CCCN)C
Summary of the method: as §1

Measured: log2 fold change

GLYR1 (UniProt Q49A26)
inactive: erlotinib -0.053 | [1] -0.211 | [2] -0.289 | [3] 0.05 | [4] -0.352 | [5] 0.1 | [6] -0.021 | [7] -0.034 | [8] 0.119 | [9] -0.03 | IRAK-1-4 Inhibitor I -0.067 | ibrutinib -0.074 | [10] 0.054 | ralimetinib 0.088 | [11] 0.093 | [12] -0.057 | [13] 0.09 | pinometostat 0.111 | [14] -0.076 | [15] -0.016

HPCAL1 (UniProt P37235)
inactive: erlotinib 0.011 | [1] 0.048 | [2] 0.029 | [3] 0 | [4] 0 | [5] 0.057 | [6] -0.063 | [7] 0.002 | [8] 0.013 | [9] -0.034 | IRAK-1-4 Inhibitor I 0.02 | ibrutinib -0.015 | [10] 0.028 | ralimetinib -0.117 | [11] -0.018 | [12] -0.081 | [13] -0.015 | pinometostat -0.003 | [14] 0.001 | [15] -0.041

HTATIP2 isoform 3 (UniProt Q9BUP3)
Sequence of UniProt Q9BUP3 (Q9BUP3 whole entry, looked up): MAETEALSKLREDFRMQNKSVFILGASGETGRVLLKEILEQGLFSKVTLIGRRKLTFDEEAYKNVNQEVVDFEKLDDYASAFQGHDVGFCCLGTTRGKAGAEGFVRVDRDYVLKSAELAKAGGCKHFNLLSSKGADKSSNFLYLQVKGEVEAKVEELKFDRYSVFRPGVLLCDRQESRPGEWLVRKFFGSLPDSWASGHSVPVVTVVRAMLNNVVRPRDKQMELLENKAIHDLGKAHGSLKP
active: [11] 0.651
inactive: erlotinib 0.016 | [1] 0.112 | [2] 0.016 | [3] -0.02 | [4] -0.143 | [5] 0.005 | [6] 0.012 | [7] 0.033 | [8] -0.039 | [9] 0.005 | IRAK-1-4 Inhibitor I 0.007 | ibrutinib 0.003 | [10] -0.034 | ralimetinib 0.077 | [12] -0.182 | [13] -0.021 | pinometostat 0.006 | [14] -0.017 | [15] 0.025

FNTB (UniProt P49356)
Sequence of UniProt P49356 (P49356 whole entry, looked up): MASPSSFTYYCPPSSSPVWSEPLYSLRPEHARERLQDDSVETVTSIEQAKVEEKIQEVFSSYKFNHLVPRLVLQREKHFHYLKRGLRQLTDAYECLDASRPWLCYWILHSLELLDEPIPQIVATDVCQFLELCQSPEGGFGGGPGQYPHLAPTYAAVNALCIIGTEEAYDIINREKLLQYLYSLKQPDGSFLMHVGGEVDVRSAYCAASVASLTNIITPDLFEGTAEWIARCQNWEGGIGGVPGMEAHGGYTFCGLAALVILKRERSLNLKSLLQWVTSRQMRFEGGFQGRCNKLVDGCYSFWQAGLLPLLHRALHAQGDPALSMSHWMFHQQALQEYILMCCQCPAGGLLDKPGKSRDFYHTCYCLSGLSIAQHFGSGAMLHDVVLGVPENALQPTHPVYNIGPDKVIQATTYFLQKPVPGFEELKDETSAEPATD
active: erlotinib 0.488
inactive: [1] 0.028 | [2] 0.203 | [3] 0.028 | [4] 0.208 | [5] -0.024 | [6] 0.091 | [7] 0.107 | [8] 0.326 | [9] 0.065 | IRAK-1-4 Inhibitor I 0.017 | ibrutinib 0.309 | [10] -0.028 | ralimetinib -0.016 | [11] -0.025 | [12] 0.074 | [13] -0.033 | pinometostat -0.003 | [14] -0.146 | [15] -0.087

HMGN1 (UniProt P05114)
Sequence of UniProt P05114 (P05114 whole entry, looked up): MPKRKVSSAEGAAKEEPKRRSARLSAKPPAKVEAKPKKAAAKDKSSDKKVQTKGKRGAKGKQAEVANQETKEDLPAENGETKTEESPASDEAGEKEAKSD
active: [15] 0.294
inactive: erlotinib -0.069 | [1] -0.114 | [2] -0.011 | [3] 0.066 | [4] -0.114 | [5] 0.045 | [6] -0.062 | [7] -0.059 | [8] 0.029 | [9] -0.028 | IRAK-1-4 Inhibitor I -0.006 | ibrutinib 0.049 | [10] 0.064 | ralimetinib 0.032 | [11] 0.166 | [12] 0.148 | [13] 0.042 | pinometostat -0.022 | [14] 0.014

HOOK3 (UniProt Q86VS8)
inactive: erlotinib 0.04 | [1] 0.039 | [2] 0.009 | [3] -0.008 | [4] 0.055 | [5] 0.032 | [6] -0.002 | [7] -0.036 | [8] -0.005 | [9] -0.024 | IRAK-1-4 Inhibitor I 0.003 | ibrutinib -0.057 | [10] -0.018 | ralimetinib 0.033 | [11] -0.109 | [12] -0.138 | [13] 0.056 | pinometostat 0.024 | [14] 0.008 | [15] 0.02

HNRNPK isoform 2 (UniProt P61978)
inactive: erlotinib 0.042 | [1] 0.019 | [2] -0.003 | [3] 0 | [4] 0.058 | [5] -0.008 | [6] -0.013 | [7] -0.024 | [8] 0.011 | [9] 0.02 | IRAK-1-4 Inhibitor I -0.014 | ibrutinib -0.014 | [10] -0.161 | ralimetinib -0.054 | [11] -0.025 | [13] 0.003 | pinometostat -0.033 | [14] 0.005 | [15] -0.062
active: [12] -0.283

GLCCI1 (UniProt Q86VQ1)
Sequence of UniProt Q86VQ1 (Q86VQ1 whole entry, looked up): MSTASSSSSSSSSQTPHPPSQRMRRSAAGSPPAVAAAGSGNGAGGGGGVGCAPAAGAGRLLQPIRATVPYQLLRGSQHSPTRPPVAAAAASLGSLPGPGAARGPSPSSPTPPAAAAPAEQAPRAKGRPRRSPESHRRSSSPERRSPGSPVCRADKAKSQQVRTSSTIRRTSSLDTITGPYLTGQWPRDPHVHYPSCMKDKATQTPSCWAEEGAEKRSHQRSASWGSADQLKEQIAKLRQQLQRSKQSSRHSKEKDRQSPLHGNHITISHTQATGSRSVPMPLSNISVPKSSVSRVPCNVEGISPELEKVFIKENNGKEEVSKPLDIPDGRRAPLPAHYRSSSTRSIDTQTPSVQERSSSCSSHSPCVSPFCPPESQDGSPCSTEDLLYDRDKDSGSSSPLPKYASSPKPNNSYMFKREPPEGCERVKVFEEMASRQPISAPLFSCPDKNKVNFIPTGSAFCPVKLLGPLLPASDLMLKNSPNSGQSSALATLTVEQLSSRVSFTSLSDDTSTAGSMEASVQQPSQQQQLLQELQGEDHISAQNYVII
inactive: erlotinib 0.027 | [1] -0.101 | [2] -0.058 | [3] -0.006 | [4] 0.091 | [5] 0.023 | [6] -0.264 | [7] -0.017 | [8] -0.044 | [9] -0.024 | IRAK-1-4 Inhibitor I 0.062 | ibrutinib 0.013 | [10] -0.131 | ralimetinib 0.001 | [11] -0.012 | [12] 0.075 | [13] 0.017 | pinometostat -0.03 | [14] 0.098 | [15] -0.013

HIC2 (UniProt Q96JB3)
Sequence of UniProt Q96JB3 (Q96JB3 whole entry, looked up): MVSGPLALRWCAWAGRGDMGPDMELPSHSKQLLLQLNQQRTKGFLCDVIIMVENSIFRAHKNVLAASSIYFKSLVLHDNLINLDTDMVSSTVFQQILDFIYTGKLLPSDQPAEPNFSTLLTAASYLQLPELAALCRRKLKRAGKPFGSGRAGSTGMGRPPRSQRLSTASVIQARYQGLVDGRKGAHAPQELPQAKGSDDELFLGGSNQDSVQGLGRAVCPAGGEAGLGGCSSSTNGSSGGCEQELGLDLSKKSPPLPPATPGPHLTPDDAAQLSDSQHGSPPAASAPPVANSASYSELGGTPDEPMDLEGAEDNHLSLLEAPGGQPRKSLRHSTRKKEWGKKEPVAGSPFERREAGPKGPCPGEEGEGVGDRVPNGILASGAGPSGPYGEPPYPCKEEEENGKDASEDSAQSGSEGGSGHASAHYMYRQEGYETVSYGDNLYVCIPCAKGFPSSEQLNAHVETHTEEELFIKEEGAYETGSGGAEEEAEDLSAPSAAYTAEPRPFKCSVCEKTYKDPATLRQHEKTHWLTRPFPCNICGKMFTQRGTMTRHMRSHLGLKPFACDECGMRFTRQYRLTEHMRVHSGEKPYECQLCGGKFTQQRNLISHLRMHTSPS
inactive: erlotinib 0.128 | [1] 0 | [2] -0.17 | [3] 0.028 | [4] -0.159 | [5] -0.08 | [6] 0.012 | [7] -0.266 | [8] -0.023 | [9] -0.09 | IRAK-1-4 Inhibitor I -0.073 | ibrutinib 0.123 | [10] 0.024 | ralimetinib 0.218 | [11] 0.065 | [12] -0.07 | [13] -0.03 | pinometostat 0.143 | [14] 0.015 | [15] 0.088

GNAS (UniProt Q5JWF2)
Sequence of UniProt Q5JWF2 (Q5JWF2 whole entry, looked up): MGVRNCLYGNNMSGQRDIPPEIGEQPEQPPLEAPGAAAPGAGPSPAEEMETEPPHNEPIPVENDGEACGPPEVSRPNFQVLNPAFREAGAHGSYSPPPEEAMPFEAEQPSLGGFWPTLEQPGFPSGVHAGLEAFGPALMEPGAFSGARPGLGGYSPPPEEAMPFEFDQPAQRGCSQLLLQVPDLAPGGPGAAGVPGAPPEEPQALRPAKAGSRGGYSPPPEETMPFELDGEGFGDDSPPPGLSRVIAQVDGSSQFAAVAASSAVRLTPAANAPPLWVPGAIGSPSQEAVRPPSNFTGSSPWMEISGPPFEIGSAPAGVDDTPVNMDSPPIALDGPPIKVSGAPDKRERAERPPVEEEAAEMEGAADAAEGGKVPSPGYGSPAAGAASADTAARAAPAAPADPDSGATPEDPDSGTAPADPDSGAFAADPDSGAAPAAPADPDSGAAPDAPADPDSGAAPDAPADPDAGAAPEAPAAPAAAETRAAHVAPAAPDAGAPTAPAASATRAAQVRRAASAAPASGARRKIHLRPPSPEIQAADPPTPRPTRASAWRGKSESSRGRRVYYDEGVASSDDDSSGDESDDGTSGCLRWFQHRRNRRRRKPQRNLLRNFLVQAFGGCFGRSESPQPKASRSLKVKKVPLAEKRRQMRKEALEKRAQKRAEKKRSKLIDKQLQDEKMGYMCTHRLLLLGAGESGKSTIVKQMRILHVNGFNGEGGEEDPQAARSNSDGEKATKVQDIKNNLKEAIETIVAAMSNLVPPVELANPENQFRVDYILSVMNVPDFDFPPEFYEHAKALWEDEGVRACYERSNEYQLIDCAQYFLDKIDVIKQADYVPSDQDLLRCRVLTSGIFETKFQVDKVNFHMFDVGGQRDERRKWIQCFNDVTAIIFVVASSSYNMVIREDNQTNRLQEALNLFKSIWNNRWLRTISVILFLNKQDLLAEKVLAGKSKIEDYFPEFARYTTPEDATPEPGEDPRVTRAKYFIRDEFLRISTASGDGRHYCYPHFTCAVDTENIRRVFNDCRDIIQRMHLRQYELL
inactive: erlotinib 0.001 | [1] 0.042 | [2] -0.032 | [3] 0.043 | [4] 0.026 | [5] 0.021 | [6] 0.02 | [7] 0.011 | [8] -0.011 | [9] 0.043 | IRAK-1-4 Inhibitor I -0.04 | ibrutinib 0.001 | [10] -0.059 | ralimetinib 0.009 | [11] 0.022 | [12] 0.041 | [13] -0.009 | pinometostat 0 | [14] -0.059 | [15] 0.073

GNG5 (UniProt P63218)
Sequence of UniProt P63218 (P63218 whole entry, looked up): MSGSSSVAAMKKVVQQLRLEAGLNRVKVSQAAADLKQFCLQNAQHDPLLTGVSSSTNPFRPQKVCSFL
inactive: erlotinib -0.07 | [1] 0.01 | [3] 0.089 | [4] 0.031 | [5] -0.001 | [6] 0.072 | [7] 0.038 | [8] -0.037 | [9] -0.044 | IRAK-1-4 Inhibitor I -0.022 | ibrutinib 0.039 | [10] 0.047 | ralimetinib 0.072 | [11] -0.084 | [12] 0.109 | [13] -0.065 | pinometostat -0.072 | [14] -0.071 | [15] 0.002
active: [2] 0.436

GOLGB1 isoform 2 (UniProt Q14789)
inactive: erlotinib -0.152 | [1] -0.045 | [3] -0.055 | [4] 0.099 | [5] 0.071 | [6] -0.049 | [7] -0.059 | [8] -0.059 | [9] -0.08 | IRAK-1-4 Inhibitor I -0.023 | ibrutinib -0.032 | [10] 0.031 | ralimetinib 0.045 | [11] 0.05 | [12] 0.065 | [13] 0.082 | pinometostat 0.102 | [14] 0.048 | [15] -0.051
active: [2] -0.312

GUSB (UniProt P08236)
Sequence of UniProt P08236 (P08236 whole entry, looked up): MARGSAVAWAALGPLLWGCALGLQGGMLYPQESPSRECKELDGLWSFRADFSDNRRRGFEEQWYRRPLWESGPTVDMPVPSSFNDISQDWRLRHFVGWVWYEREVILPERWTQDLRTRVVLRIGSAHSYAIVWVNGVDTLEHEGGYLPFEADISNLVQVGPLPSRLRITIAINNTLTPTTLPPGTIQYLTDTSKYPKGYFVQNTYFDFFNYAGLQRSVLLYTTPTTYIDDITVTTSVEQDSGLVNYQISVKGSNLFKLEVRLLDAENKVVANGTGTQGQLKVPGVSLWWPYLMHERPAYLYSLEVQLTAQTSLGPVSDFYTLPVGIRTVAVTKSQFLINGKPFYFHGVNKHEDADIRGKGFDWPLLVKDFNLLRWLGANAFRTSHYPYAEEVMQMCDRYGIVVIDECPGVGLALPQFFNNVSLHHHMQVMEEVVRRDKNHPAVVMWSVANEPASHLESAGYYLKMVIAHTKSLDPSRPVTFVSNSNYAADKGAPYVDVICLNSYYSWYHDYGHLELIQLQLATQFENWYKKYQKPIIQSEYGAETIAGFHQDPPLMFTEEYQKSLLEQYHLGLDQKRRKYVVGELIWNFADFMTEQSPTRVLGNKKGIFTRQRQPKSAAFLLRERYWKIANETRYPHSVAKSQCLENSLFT
inactive: erlotinib 0.09 | [1] -0.099 | [2] -0.063 | [3] 0.165 | [4] -0.095 | [5] 0.032 | [6] 0.009 | [7] 0.052 | [8] 0.033 | [9] -0.002 | IRAK-1-4 Inhibitor I 0.037 | ibrutinib -0.016 | [10] -0.075 | ralimetinib -0.013 | [11] 0.011 | [12] 0.025 | [13] -0.005 | pinometostat -0.032 | [14] 0.174 | [15] -0.077

GALNT11 (UniProt Q8NCW6)
Sequence of UniProt Q8NCW6 (Q8NCW6 whole entry, looked up): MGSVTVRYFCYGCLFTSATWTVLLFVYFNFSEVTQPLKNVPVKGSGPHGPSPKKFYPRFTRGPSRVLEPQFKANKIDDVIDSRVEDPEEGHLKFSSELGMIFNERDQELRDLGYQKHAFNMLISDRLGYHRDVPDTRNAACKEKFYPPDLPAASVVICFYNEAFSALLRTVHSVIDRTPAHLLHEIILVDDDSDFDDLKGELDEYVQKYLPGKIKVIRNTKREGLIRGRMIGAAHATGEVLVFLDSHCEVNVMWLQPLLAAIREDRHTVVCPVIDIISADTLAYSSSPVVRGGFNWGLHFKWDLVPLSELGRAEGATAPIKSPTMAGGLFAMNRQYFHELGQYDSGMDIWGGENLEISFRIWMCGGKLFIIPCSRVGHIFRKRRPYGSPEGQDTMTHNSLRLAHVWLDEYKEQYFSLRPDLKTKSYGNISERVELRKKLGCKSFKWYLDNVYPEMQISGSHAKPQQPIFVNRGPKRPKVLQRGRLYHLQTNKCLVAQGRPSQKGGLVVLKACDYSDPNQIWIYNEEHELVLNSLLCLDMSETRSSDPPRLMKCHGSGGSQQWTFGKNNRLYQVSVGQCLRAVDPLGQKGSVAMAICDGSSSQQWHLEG
inactive: erlotinib 0.088 | [1] -0.019 | [2] 0.033 | [3] -0.009 | [4] 0.122 | [5] 0.118 | [6] -0.034 | [7] 0.043 | [8] -0.025 | [9] 0.014 | IRAK-1-4 Inhibitor I -0.008 | ibrutinib -0.088 | [10] -0.022 | ralimetinib 0.065 | [11] 0.018 | [12] 0.015 | [13] 0.038 | pinometostat 0.045 | [14] 0.002 | [15] 0.039

FDPS (UniProt P14324)
Sequence of UniProt P14324 (P14324 whole entry, looked up): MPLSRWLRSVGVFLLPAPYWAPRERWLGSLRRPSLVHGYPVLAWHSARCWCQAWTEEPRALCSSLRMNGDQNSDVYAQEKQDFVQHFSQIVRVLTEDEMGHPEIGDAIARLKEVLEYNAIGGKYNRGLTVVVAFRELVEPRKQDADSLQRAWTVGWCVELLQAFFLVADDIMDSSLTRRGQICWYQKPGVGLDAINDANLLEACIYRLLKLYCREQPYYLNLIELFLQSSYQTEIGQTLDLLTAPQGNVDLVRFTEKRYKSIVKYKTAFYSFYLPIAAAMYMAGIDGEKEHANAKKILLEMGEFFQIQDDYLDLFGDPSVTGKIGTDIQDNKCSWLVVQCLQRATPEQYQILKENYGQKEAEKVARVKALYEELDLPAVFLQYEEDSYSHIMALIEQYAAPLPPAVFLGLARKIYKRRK
inactive: erlotinib 0.18 | [1] 0.174 | [2] -0.022 | [3] 0.067 | [4] 0.3 | [5] -0.026 | [6] 0.06 | [7] 0.186 | [8] 0.006 | [9] -0.309 | IRAK-1-4 Inhibitor I -0.127 | ibrutinib -0.066 | [10] -0.096 | ralimetinib 0.048 | [11] -0.319 | [13] -0.028 | pinometostat 0.048 | [14] 0.007 | [15] 0.083
active: [12] -0.63
